In the supplement of paper PMC9950053:
Where a name gives a salt, the structure may show the parent alone.

test system: Danio rerio larvae (5 dpf); assay: startle (activity period 16 minus period 15, 20-s interval sound) minus DMSO control (percentage points); higher = stronger startle response than DMSO larvae; conditions: 10 µM; exposure time: 3 h pre-incubation + 3 h imaging
Experimental: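 Wild-type 5 dpf zebrafish larvae (n=48 per drug, 96-well plates, 28.5 °C) were exposed to Tocris FDA-approved library compounds at 10 µM (0.1% DMSO) for 3 h before and 3 h during imaging. Images were taken every 6 s during visual (moving coloured lines) and acoustic stimuli, and larvae were tracked with the DeepLabCut-based Z-LaP Tracker. Each behavioural measure is the treated-group mean minus the DMSO vehicle control mean (n=844), in percentage points. This mapping covers compounds with 4-character plate codes.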

Row | Compound | startle
1 | CCOC(=O)N1CCC(=C2c3ccc(Cl)cc3CCc3cccnc32)CC1 [Loratidine] | 8.94
2 | CN1CCN(CCCN2c3ccccc3Sc3ccc(Cl)cc32)CC1 [Prochlorperazine dimaleate] | -8.12
3 | CC(=O)Oc1ccccc1C(=O)O [Aspirin] | -4
4 | COc1cc2ncnc(Nc3ccc(F)c(Cl)c3)c2cc1OCCCN1CCOCC1 [Iressa] | -1.42
5 | CCc1ccc(CCOc2ccc(CC3SC(=O)NC3=O)cc2)nc1 (stereo not given) [Pioglitazone hydrochloride] | -4.69
6 | Nc1ncn([C@@H]2O[C@H](CO)[C@@H](O)[C@H]2O)c(=O)n1 [5-Azacytidine] | 2.79
7 | CCCCCCCCc1ccc(CCC(N)(CO)CO)cc1 | -6.92
8 | Brc1c(NC2=NCCN2)ccc2nccnc12 | -5.57
9 | O=C(NCC1CCCCN1)c1cc(OCC(F)(F)F)ccc1OCC(F)(F)F (stereo not given) [Flecainide acetate] | 4.84
10 | O=C(O)CCCc1ccccc1 [Sodium 4-Phenylbutyrate] | -5.61
11 | Nc1nc(NC2CC2)c2ncn([C@H]3C=C[C@@H](CO)C3)c2n1 [Abacavir hemisulfate] | 6.4
12 | CC(C)c1nc(N(C)S(C)(=O)=O)nc(-c2ccc(F)cc2)c1/C=C/[C@@H](O)C[C@@H](O)CC(=O)O [Rosuvastatin calcium] | -0.514
13 | Nc1cccc2c1CN(C1CCC(=O)NC1=O)C2=O (stereo not given) [Lenalidomide] | -4.19
14 | Cc1nc(-c2ccc(OCC(C)C)c(C#N)c2)sc1C(=O)O [Febuxostat] | 3.79
15 | CCCc1nc(C(C)(C)O)c(C(=O)O)n1Cc1ccc(-c2ccccc2-c2nnn[nH]2)cc1 [Olmesartan] | 8.5
16 | CCCN(CCC)S(=O)(=O)c1ccc(C(=O)O)cc1 [Probenecid] | 0.405
17 | Nc1nc(Cl)nc2c1ncn2[C@@H]1O[C@H](CO)[C@@H](O)[C@@H]1F [Clofarabine] | 5.12
18 | Cc1ccc(NC(=O)c2ccc(CN3CCN(C)CC3)cc2)cc1Nc1nccc(-c2cccnc2)n1 [Imatinib mesylate] | 5.71
19 | CCCCc1nc(Cl)c(CO)n1Cc1ccc(-c2ccccc2-c2nnn[nH]2)cc1 [Losartan potassium] | -0.225
20 | COc1c(C)c2c(c(O)c1C/C=C(\C)CCC(=O)OCCN1CCOCC1)C(=O)OC2 [Mycophenolate mofetil] | 3.22

Row | Compound | startle
21 | CCOc1cc(CC(=O)N[C@@H](CC(C)C)c2ccccc2N2CCCCC2)ccc1C(=O)O [Repaglinide] | -4.11
22 | CCOc1nc2cccc(C(=O)O)c2n1Cc1ccc(-c2ccccc2-c2nnn[nH]2)cc1 [Candesartan] | 11.2
23 | CCC(C)(C)C(=O)O[C@H]1C[C@@H](C)C=C2C=C[C@H](C)[C@H](CC[C@@H]3C[C@@H](O)CC(=O)O3)[C@H]21 [Simvastatin] | 3.93
24 | CN1CC(=O)N2[C@H](c3ccc4c(c3)OCO4)c3[nH]c4ccccc4c3C[C@@H]2C1=O [Tadalafil] | 8.43
25 | CCCc1nc2c(C)cc(-c3nc4ccccc4n3C)cc2n1Cc1ccc(-c2ccccc2C(=O)O)cc1 [Telmisartan] | 2.86
26 | Clc1ccccc1C(c1ccccc1)(c1ccccc1)n1ccnc1 [Clotrimazole] | 4.43
27 | C[C@H](Cc1cc2c(c(C(N)=O)c1)N(CCCO)CC2)NCCOc1ccccc1OCC(F)(F)F [Silodosin] | 2.61
28 | Cc1c(-c2ccc(O)cc2)n(Cc2ccc(OCCN3CCCCCC3)cc2)c2ccc(O)cc12 [Bazedoxifene acetate] | -3.07
29 | Nc1ncn([C@H]2C[C@H](O)[C@@H](CO)O2)c(=O)n1 [Decitabine] | -1.27
30 | CNC(=O)c1ccccc1Sc1ccc2c(/C=C/c3ccccn3)n[nH]c2c1 [Axitinib] | -7.2
31 | CCc1c2c(nc3ccc(OC(=O)N4CCC(N5CCCCC5)CC4)cc13)-c1cc3c(c(=O)n1C2)COC(=O)[C@]3(O)CC | 0.964
32 | CO[C@H]1/C=C/O[C@@]2(C)Oc3c(C)c(O)c4c(O)c(c5c(nc6cc(C)ccn65)c4c3C2=O)NC(=O)/C(C)=C\C=C\[C@H](C)[C@H](O)[C@@H](C)[C@@H](O)[C@@H](C)[C@H](OC(C)=O)[C@@H]1C [Rifaximin] | 1.18
33 | O=C(O)c1cc(/N=N/c2ccc(S(=O)(=O)Nc3ccccn3)cc2)ccc1O [Sulfasalazine] | -1
34 | CC(C)n1c(/C=C/C(O)CC(O)CC(=O)O)c(-c2ccc(F)cc2)c2ccccc21 (stereo not given) [Fluvastatin sodium] | 3.68
35 | O=C(O[C@@H]1C[C@@H]2C[C@H]3C[C@H](C1)N2CC3=O)c1c[nH]c2ccccc12 [Dolasetron mesylate] | 0.504
36 | NC(=O)N1c2ccccc2C=Cc2ccccc21 [Carbamazepine] | 3.47
37 | CCOc1ccccc1OCCN[C@H](C)Cc1ccc(OC)c(S(N)(=O)=O)c1 [Tamsulosin hydrochloride] | 1.92
38 | CC(CCc1ccc(O)cc1)NCCc1ccc(O)c(O)c1 (stereo not given) [Dobutamine hydrochloride] | -0.893
39 | Nc1nc2[nH]cc(CCc3ccc(C(=O)N[C@@H](CCC(=O)O)C(=O)O)cc3)c2c(=O)[nH]1 [Pemetrexed] | -5.08
40 | Cn1cnc([N+](=O)[O-])c1Sc1ncnc2[nH]cnc12 [Azathioprine] | -0.818
